Test in all cases: yeast three-hybrid, YBZ-1, SC-Leu-His + 0.5 mM 3-AT, 4 days
What all share (settings): tags: N-Gal4 AD-HA kept; label: inside an RPR1-promoter hybrid RNA with tandem MS2 sites; ssRNA

The target of one assay is PUM1 PUF domain R4-IML (Homo sapiens, UniProt Q14671 828-1176, N971I;H972M;Q975L). The essentials:
(§1)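 A centromeric plasmid in strain YBZ-1 co-expressed Pumilio-1 PUF domain libraries, randomized at the three base-contacting residues of each repeat, with matching RNA elements; the strain carries a LexA–MS2 coat fusion and a HIS3 reporter. After four days on SC-Leu (input) or SC-Leu-His + 0.5 mM 3-AT (selection), the repeat regions were PCR-amplified and Illumina-sequenced. The interaction score is the log change in variant frequency from input to selection, using log2 and a pseudocount of 1 where absent.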

A further assay has as its target PUM1 PUF domain R4-QPG (Homo sapiens, UniProt Q14671 828-1176, N971Q;H972P;Q975G). Summed up: as §1
For another assay, the target named is PUM1 PUF domain R8-KHQ (Homo sapiens, UniProt Q14671 828-1176, N1122K;Y1123H). Summed up: as §1
The next assay has as its target PUM1 PUF domain R3-DYS (Homo sapiens, UniProt Q14671 828-1176, C935D;R936Y;Q939S). The essentials:
as §1

In a further assay the target is PUM1 PUF domain R5-RQT (Homo sapiens, UniProt Q14671 828-1176, C1007R;R1008Q;Q1011T). Summed up: as §1
The target in a further assay is PUM1 PUF domain R5-DWY (Homo sapiens, UniProt Q14671 828-1176, C1007D;R1008W;Q1011Y). Summed up:
as §1

A further assay has as its target PUM1 PUF domain R5-PFG (Homo sapiens, UniProt Q14671 828-1176, C1007P;R1008F;Q1011G). The essentials:
as §1

The next assay has as its target PUM1 PUF domain R5-RGV (Homo sapiens, UniProt Q14671 828-1176, C1007R;R1008G;Q1011V). The essentials:
as §1

A further assay addresses PUM1 PUF domain R5-KSD (Homo sapiens, UniProt Q14671 828-1176, C1007K;R1008S;Q1011D). Summed up: as §1
In another assay the target is PUM1 PUF domain R5-KLI (Homo sapiens, UniProt Q14671 828-1176, C1007K;R1008L;Q1011I). Summed up: as §1
Chain of PUM1 PUF domain R5-KLI (Q14671 828-1176 C1007K/R1008L/Q1011I): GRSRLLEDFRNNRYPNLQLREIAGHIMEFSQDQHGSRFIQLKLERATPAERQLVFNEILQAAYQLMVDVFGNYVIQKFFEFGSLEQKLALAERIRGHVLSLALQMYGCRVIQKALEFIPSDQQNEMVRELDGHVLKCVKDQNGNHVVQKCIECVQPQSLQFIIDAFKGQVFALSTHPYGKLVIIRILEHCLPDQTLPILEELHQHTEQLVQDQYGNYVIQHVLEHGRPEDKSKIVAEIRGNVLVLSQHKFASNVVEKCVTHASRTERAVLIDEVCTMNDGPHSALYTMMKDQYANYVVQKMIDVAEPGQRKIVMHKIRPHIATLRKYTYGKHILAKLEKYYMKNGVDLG

Chain of PUM1 PUF domain R4-QPG (Q14671 828-1176 N971Q/H972P/Q975G): as the sequence (Q14671 828-1176 C1007K/R1008L/Q1011I) above, with N144Q, H145P, Q148G, K180C, L181R, I184Q counted along it
Chain of PUM1 PUF domain R5-DWY (Q14671 828-1176 C1007D/R1008W/Q1011Y): as the sequence (Q14671 828-1176 C1007K/R1008L/Q1011I) above, with K180D, L181W, I184Y counted along it
Chain of PUM1 PUF domain R5-KSD (Q14671 828-1176 C1007K/R1008S/Q1011D): as the sequence (Q14671 828-1176 C1007K/R1008L/Q1011I) above, with L181S, I184D counted along it
Chain of PUM1 PUF domain R5-RGV (Q14671 828-1176 C1007R/R1008G/Q1011V): as the sequence (Q14671 828-1176 C1007K/R1008L/Q1011I) above, with K180R, L181G, I184V counted along it
Chain of PUM1 PUF domain R5-RQT (Q14671 828-1176 C1007R/R1008Q/Q1011T): as the sequence (Q14671 828-1176 C1007K/R1008L/Q1011I) above, with K180R, L181Q, I184T counted along it
Chain of PUM1 PUF domain R3-DYS (Q14671 828-1176 C935D/R936Y/Q939S): as the sequence (Q14671 828-1176 C1007K/R1008L/Q1011I) above, with C108D, R109Y, Q112S, K180C, L181R, I184Q counted along it
Chain of PUM1 PUF domain R8-KHQ (Q14671 828-1176 N1122K/Y1123H): as the sequence (Q14671 828-1176 C1007K/R1008L/Q1011I) above, with K180C, L181R, I184Q, N295K, Y296H counted along it
Chain of PUM1 PUF domain R5-PFG (Q14671 828-1176 C1007P/R1008F/Q1011G): as the sequence (Q14671 828-1176 C1007K/R1008L/Q1011I) above, with K180P, L181F, I184G counted along it
Chain of PUM1 PUF domain R4-IML (Q14671 828-1176 N971I/H972M/Q975L): as the sequence (Q14671 828-1176 C1007K/R1008L/Q1011I) above, with N144I, H145M, Q148L, K180C, L181R, I184Q counted along it

Take “GGCUAGAACUAGUGGAUCCCCCGGCGCCCGGCGGCUCGAGCCCGGGUAAGUGUAGAUAGUCUGCAUGCCGCCGGGCGCCAUGCCUGCAGGUCGACUCUAGAAAACAUG”: in the assay with PUM1 PUF domain R4-IML, the binding signal was 3.09 log2 enrichment (interaction score).
As to “GGCUAGAACUAGUGGAUCCCCCGGCGCCCGGCGGCUCGAGCCCGGGUAAGUGUACAUAGUCUGCAUGCCGCCGGGCGCCAUGCCUGCAGGUCGACUCUAGAAAACAUG”, in the assay with PUM1 PUF domain R4-QPG, the binding signal is 3.33 log2 enrichment (interaction score).
In the case of “GGCUAGAACUAGUGGAUCCCCCGGCGCCCGGCGGCUCGAGCCCGGGUAAGCGUAAAUAGUCUGCAUGCCGCCGGGCGCCAUGCCUGCAGGUCGACUCUAGAAAACAUG”, in the assay with PUM1 PUF domain R8-KHQ, the binding signal was 4.7 log2 enrichment (interaction score).
“GGCUAGAACUAGUGGAUCCCCCGGCGCCCGGCGGCUCGAGCCCGGGUAAGUGUAAAUAGUCUGCAUGCCGCCGGGCGCCAUGCCUGCAGGUCGACUCUAGAAAACAUG”: the binding signal with PUM1 PUF domain R3-DYS was 4.59 log2 enrichment (interaction score); with PUM1 PUF domain R5-RQT it was 1.57 log2 enrichment (interaction score); with PUM1 PUF domain R4-QPG, 2.21 log2 enrichment (interaction score); with PUM1 PUF domain R5-DWY, 6.99 log2 enrichment (interaction score); in the assay with PUM1 PUF domain R5-PFG, 6.32 log2 enrichment (interaction score).
Regarding “GGCUAGAACUAGUGGAUCCCCCGGCGCCCGGCGGCUCGAGCCCGGGUAAGUGUAUAUAGUCUGCAUGCCGCCGGGCGCCAUGCCUGCAGGUCGACUCUAGAAAACAUG”, the binding signal in the assay with PUM1 PUF domain R4-QPG is 5.06 log2 enrichment (interaction score).
Consider “GGCUAGAACUAGUGGAUCCCCCGGCGCCCGGCGGCUCGAGCCCGGGUAAGUGUUAAUAGUCUGCAUGCCGCCGGGCGCCAUGCCUGCAGGUCGACUCUAGAAAACAUG”, for which the binding signal in the assay with PUM1 PUF domain R5-RGV was 0.34 log2 enrichment (interaction score); with PUM1 PUF domain R5-KSD, 1.41 log2 enrichment (interaction score).
As to “GGCUAGAACUAGUGGAUCCCCCGGCGCCCGGCGGCUCGAGCCCGGGUAAGUGUCAAUAGUCUGCAUGCCGCCGGGCGCCAUGCCUGCAGGUCGACUCUAGAAAACAUG”, the binding signal was 2.55 log2 enrichment (interaction score) with PUM1 PUF domain R5-RGV; 4.99 log2 enrichment (interaction score) with PUM1 PUF domain R5-RQT; 2.75 log2 enrichment (interaction score) with PUM1 PUF domain R5-KLI; 2.5 log2 enrichment (interaction score) in the assay with PUM1 PUF domain R5-KSD; 1.16 log2 enrichment (interaction score) in the assay with PUM1 PUF domain R5-DWY.
As for “GGCUAGAACUAGUGGAUCCCCCGGCGCCCGGCGGCUCGAGCCCGGGUAAGUGUGAAUAGUCUGCAUGCCGCCGGGCGCCAUGCCUGCAGGUCGACUCUAGAAAACAUG”, the binding signal in the assay with PUM1 PUF domain R5-DWY was 2.39 log2 enrichment (interaction score).

(Values after publication PMC8384837, “Expanding the binding specificity for RNA recognition by a PUF domain”.)
